Assay results from publication PMC4336329 (PLoS ONE, 2015).
Hit rate of the full screen: of about 310,000 compounds, about 14,000 (4.5%) showed an effect of 50% or more. Effects have a minus sign here. What follows is part of a selection rich in strong results, with near analogues and random picks from the rest.

Target: human ether-à-go-go-related gene (hERG) potassium channel (human, UniProt Q12809)
Experiment: primary screen, population patch clamp on CHO cells stably expressing hERG; higher = less effect of the substance
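Also: peak tail current of the secondary pulse compared with the same well before compound.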

human ether-à-go-go-related gene (hERG) potassium channel, sequence (Q12809 whole entry, looked up): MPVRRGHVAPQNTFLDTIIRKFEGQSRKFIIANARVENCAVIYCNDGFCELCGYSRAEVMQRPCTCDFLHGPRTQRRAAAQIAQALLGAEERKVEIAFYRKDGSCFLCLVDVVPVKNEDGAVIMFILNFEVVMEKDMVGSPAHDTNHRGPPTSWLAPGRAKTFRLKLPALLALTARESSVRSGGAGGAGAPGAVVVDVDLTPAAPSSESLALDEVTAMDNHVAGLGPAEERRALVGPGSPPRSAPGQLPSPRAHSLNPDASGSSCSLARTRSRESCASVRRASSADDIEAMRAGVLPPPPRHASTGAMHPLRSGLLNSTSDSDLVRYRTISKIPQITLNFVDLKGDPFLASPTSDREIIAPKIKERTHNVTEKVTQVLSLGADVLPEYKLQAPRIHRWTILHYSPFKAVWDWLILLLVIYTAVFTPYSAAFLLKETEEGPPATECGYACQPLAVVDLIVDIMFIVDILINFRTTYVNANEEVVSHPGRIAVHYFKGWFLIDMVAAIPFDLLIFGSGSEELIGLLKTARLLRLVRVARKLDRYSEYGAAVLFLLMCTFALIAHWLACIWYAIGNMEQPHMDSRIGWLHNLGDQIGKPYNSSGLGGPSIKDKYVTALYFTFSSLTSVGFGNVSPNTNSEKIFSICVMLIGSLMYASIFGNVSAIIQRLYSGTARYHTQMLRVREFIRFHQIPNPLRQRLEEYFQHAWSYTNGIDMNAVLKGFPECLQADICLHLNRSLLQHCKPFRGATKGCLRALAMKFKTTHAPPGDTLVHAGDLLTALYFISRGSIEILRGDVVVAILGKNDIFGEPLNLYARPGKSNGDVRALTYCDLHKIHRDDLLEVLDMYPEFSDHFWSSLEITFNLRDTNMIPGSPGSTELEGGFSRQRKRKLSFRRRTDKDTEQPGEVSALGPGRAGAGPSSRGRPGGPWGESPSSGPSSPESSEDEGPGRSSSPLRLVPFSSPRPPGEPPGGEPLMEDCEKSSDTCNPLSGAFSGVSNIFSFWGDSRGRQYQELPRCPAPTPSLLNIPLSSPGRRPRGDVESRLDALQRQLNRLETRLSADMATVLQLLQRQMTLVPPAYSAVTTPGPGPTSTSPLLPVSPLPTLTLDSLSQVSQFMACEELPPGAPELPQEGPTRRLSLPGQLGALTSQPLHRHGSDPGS

Going from COCCOC(=O)c1c(NC(=O)COC(=O)c2ccc(C)o2)sc(C(N)=O)c1C to CCOC(=O)c1sc(NC(=O)C2C3C=CC(C3)C2C(=O)O)nc1C (centres unmarked), the “hERG current change (%, negative = inhibition) at 10uM” value rises from -10.9% to 16.2%.

Compared with CCc1ccc(CCOc2ccc(CC3SC(=O)NC3=O)cc2)nc1.Cl (centres unmarked), Cc1ccc(CSc2ncnc3ccccc23)cc1 is higher in “hERG current change (%, negative = inhibition) at 10uM” value: 4.26% for the first, 11.3% for the second.

Going from CC(C)CC(=O)N1CCN(C(=O)c2cccc(F)c2)CC1 to COc1cccc(C(=O)N2CCN(C(=O)c3cccc(F)c3)CC2)c1, the “hERG current change (%, negative = inhibition) at 10uM” value falls from 0.0457% to -0.0938%.

Compared with C1CCC(OCCN2CCN(CCOC3CCCCC3)CC2)CC1, COc1ccc(CCNC(=O)NC2CCCCC2)cc1OC is higher in “hERG current change (%, negative = inhibition) at 10uM” value: -37.1% for the first, 8.03% for the second.

Going from Cc1ccc(N2C(=O)NC3(CCCCC3)C2=O)cc1 to COc1ccc(N2CCN(C(=O)c3ccc(C)cc3)CC2)c([N+](=O)[O-])c1, the “hERG current change (%, negative = inhibition) at 10uM” value falls from 9.24% to -62.9%.

Going from O=C(Nc1ccc(F)cc1F)N1CCN(c2ncccn2)CC1 to Cc1ccccc1NC(=O)N1CCN(c2ncccn2)CC1, the “hERG current change (%, negative = inhibition) at 10uM” value rises from -8.77% to 4.15%.

Going from COc1cccc(Cl)c1NC(=O)N1CCN(c2cc(C)nc3ccccc23)CC1 to Cc1cc(N2CCN(C(=O)Nc3ccc(F)cc3F)CC2)c2ccccc2n1, the “hERG current change (%, negative = inhibition) at 10uM” value rises from -75.3% to -72.2%.

Going from Cc1cc(N2CCN(C(=O)Nc3ccccc3C#N)CC2)c2ccccc2n1 to CCCCc1ccc(NC(=O)N2CCN(c3cc(C)nc4ccccc34)CC2)c(C)c1, the “hERG current change (%, negative = inhibition) at 10uM” value rises from -72.9% to -61.6%.

Going from COc1ccccc1N1CCN(C(=O)Nc2cccc(C)c2)CC1 to COc1ccccc1N1CCN(C(=O)Nc2cccc(Cl)c2)CC1, the “hERG current change (%, negative = inhibition) at 10uM” value falls from -3.99% to -28.2%.

First: Cc1cc(N2CCN(C(=O)/C=C/C(=O)O)CC2)c2ccccc2n1
Second: Cc1cc(N2CCN(CC(O)C(F)(F)F)CC2)c2ccccc2n1 (centres unmarked)
The “hERG current change (%, negative = inhibition) at 10uM” value of the first is higher: 32.4% for the first, -40.7% for the second.

First: CC(C)n1c(N2CCN(C(=O)Nc3ccc(F)cc3F)CC2)nc2ccccc21
Second: COc1ccc(N2CCN(C(=O)c3cccc(F)c3)CC2)c([N+](=O)[O-])c1
The “hERG current change (%, negative = inhibition) at 10uM” value of the first is higher: -26.3% for the first, -73.2% for the second.

Going from Cc1cc(C(=O)Nc2ccccc2N2CCOCC2)c2ccccc2n1 to COc1ccc(C(=O)c2ccc(N3CCOCC3)c([N+](=O)[O-])c2)cc1, the “hERG current change (%, negative = inhibition) at 10uM” value falls from -15.5% to -43.7%.

Going from CC[C@H](C)/C=C(C)/C=C/C1=CC2=CC(=O)[C@]3(C)OC(=O)[C@@H](C(C)=O)[C@@H]3C2=CO1 to CCn1c(=O)c(C(=O)CN2CC(C)OC(C)C2)c(N)n(Cc2ccccc2)c1=O (centres unmarked), the “hERG current change (%, negative = inhibition) at 10uM” value falls from 4.65% to -32.6%.

Compared with O=[N+]([O-])c1ccc(O)c(/C=N/n2c(-c3ccccc3)n[nH]c2=S)c1, O=C(N/N=C/c1cc([N+](=O)[O-])ccc1O)C1C2CCCCC21 (centres unmarked) is lower in “hERG current change (%, negative = inhibition) at 10uM” value: 17.9% for the first, 3.28% for the second.

Going from O=C(O)c1cccc(Nc2ncnc3ccccc23)c1 to O=C(Nc1ccc(Cl)cc1)c1cc2c(cc1O)[nH]c1ccccc12, the “hERG current change (%, negative = inhibition) at 10uM” value rises from 17.3% to 21%.

Going from CC1CCCC(C)N1NC(=O)c1cccc(S(=O)(=O)N2CCc3ccccc32)c1 (centres unmarked) to COc1cccc(CC(=O)N2CCN(c3ccccc3[N+](=O)[O-])CC2)c1, the “hERG current change (%, negative = inhibition) at 10uM” value falls from -2.22% to -21%.

Going from Cc1ccc(S(=O)(=O)NNC(=O)C2COc3ccccc3O2)cc1C (centres unmarked) to O=C(CSc1nnc(-c2ccc(S(=O)(=O)N3CCCC3)cc2)o1)NCc1ccco1, the “hERG current change (%, negative = inhibition) at 10uM” value falls from 15.2% to -7.57%.

Compared with CCC(=O)N1CCN(c2ccc(OC)cc2[N+](=O)[O-])CC1, CCCCC(=O)N1CCN(c2ccc(OC)cc2[N+](=O)[O-])CC1 is lower in “hERG current change (%, negative = inhibition) at 10uM” value: -19.5% for the first, -64.5% for the second.

First: COc1ccc(N2CCN(C(=O)c3ccccc3)CC2)c([N+](=O)[O-])c1
Second: COc1ccc(N2CCN(C(=O)c3cccc(Br)c3)CC2)c([N+](=O)[O-])c1
The “hERG current change (%, negative = inhibition) at 10uM” value of the first is higher: -67.7% for the first, -87.1% for the second.

First: Cn1c(=O)n(C)c2cc([N+](=O)[O-])c(N3CCN(C(=O)c4cccc(F)c4)CC3)cc21
Second: COc1ccc(N2CCN(C(=O)c3cccnc3)CC2)c([N+](=O)[O-])c1
The “hERG current change (%, negative = inhibition) at 10uM” value of the first is higher: -32.7% for the first, -70.8% for the second.

Compared with COc1ccc(N2CCN(C(=O)c3ccc(Br)cc3)CC2)c([N+](=O)[O-])c1, COc1ccc(N2CCN(c3ccc(C(N)=O)cc3[N+](=O)[O-])CC2)cc1 is higher in “hERG current change (%, negative = inhibition) at 10uM” value: -72.3% for the first, 2.51% for the second.

Going from COc1ccc(N2CCN(C(=O)CC34CC5CC(CC(C5)C3)C4)CC2)c([N+](=O)[O-])c1 to COc1ccc(N2CCN(C(=S)NC(=O)c3cccs3)CC2)c([N+](=O)[O-])c1, the “hERG current change (%, negative = inhibition) at 10uM” value falls from 0.229% to -47.8%.

First: COc1ccc(C2N=C(Nc3ccc(C)cc3)Nc3nc(C)cc(=O)n32)cc1 (centres unmarked)
Second: Cc1ccc2nc(-c3ccc(NS(=O)(=O)c4ccc(F)c(F)c4)cc3)sc2c1
The “hERG current change (%, negative = inhibition) at 10uM” value of the first is lower: 1.81% for the first, 23.3% for the second.

Compared with COc1ccc(CCN2CC(O)=C(c3nc(C)cs3)C2=N)cc1OC, COc1ccc(CCN(Cc2nc(-c3ccccc3)no2)Cc2nc(-c3ccccc3)no2)cc1OC is higher in “hERG current change (%, negative = inhibition) at 10uM” value: -21.8% for the first, -3.37% for the second.

Compared with COc1cccc(C2CC(c3ccccc3Cl)n3nc(N)nc3N2)c1 (centres unmarked), COc1cccc(N2CCN(C(=O)c3cccnc3)CC2)c1 is higher in “hERG current change (%, negative = inhibition) at 10uM” value: -9.01% for the first, 11.2% for the second.

Compared with CCn1cc(C(=O)N[C@@H](CCSC)C(=O)NCCO)c(=O)c2cc3c(cc21)OCO3, Cc1ccc(C)c(N2CCN(C(=O)c3ccc(N4CCOCC4)c([N+](=O)[O-])c3)CC2)c1 is lower in “hERG current change (%, negative = inhibition) at 10uM” value: 20.6% for the first, -21.2% for the second.

First: O=C(NCCC1=CCCCC1)c1ccc(Br)o1
Second: O=C(c1cccnc1)N1CCN(c2ccccc2Cl)CC1
The “hERG current change (%, negative = inhibition) at 10uM” value of the first is higher: -4.78% for the first, -18.5% for the second.

First: O=C(c1ccc([N+](=O)[O-])cc1)N1CCN(C(=O)c2cccnc2)CC1
Second: O=C(c1cccnc1)N1CCN(c2ccc([N+](=O)[O-])cc2Cl)CC1
The “hERG current change (%, negative = inhibition) at 10uM” value of the first is higher: -15.7% for the first, -65% for the second.

Going from COc1cccc(C(=O)/C=C/c2ccc(N3CCCCC3)c([N+](=O)[O-])c2)c1 to COc1cccc(C(=O)NC(=S)N2CCN(c3ccc(C(F)(F)F)cc3[N+](=O)[O-])CC2)c1, the “hERG current change (%, negative = inhibition) at 10uM” value rises from -3.01% to 1.6%.

With O=C(c1cccnc1)N1CCN(c2c(Cl)cccc2[N+](=O)[O-])CC1 the “hERG current change (%, negative = inhibition) at 10uM” value was -46%.
